Records with an inconclusive call do not appear. Calls of active or inactive are those of the source. Unless noted, the call rests on the fitted dose curve; in most records, active means well fitted curve in the direction sought with a large enough effect in the repeat runs; inconclusive means weak or mixed curves; inactive means no such curve, though single readings can be large; an effect the other way counts as inactive or inconclusive.
Columns and labels:
[1] = qHTS assay to identify small molecule agonists of the progesterone receptor (PR) signaling pathway - cell viability counter screen (AID 1346799; calls by dose curve; further: nearly all actives have a fitted effect of over 45% in size; further: potency means the concentration at half of the fitted maximal effect)
Summary of the method: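 Cytotoxicity in PR-bla HEK293T cells: 16 h compound, 37C; CellTiter-Glo added post-FRET read; luminescence after 30 min RT.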

[2] = qHTS assay to identify small molecule antagonists of the TGF-beta/Smad signaling pathway - cell viability counter screen (AID 1346824); further: nearly all actives have a fitted effect of over 50% in size
Summary of the method: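 Cytotoxicity counter-screen run in the same wells as the beta-lactamase Smad reporter read: CellTiter-Glo luminescence after 30 min at room temperature. HEK 293T SBE-bla cells had 5 hr compound exposure at 37 C with TGF-beta1 (0.25 ng/mL stock).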

[3] = qHTS assay to identify small molecule agonists of the TGF-beta/Smad signaling pathway - cell viability counter screen (AID 1346829); further: top concentration of the series differs between compounds; nearly all actives have a fitted effect of over 45% in size
Summary of the method: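 Here the cytotoxicity of library compounds is measured in SBE-bla HEK 293T cells treated for 5 hr, using CellTiter-Glo added to wells already read for the beta-lactamase reporter.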

[4] = qHTS assay to identify small molecule agonists of the TGF-beta/Smad signaling pathway (AID 1346859; active means well fitted activation curve with a large enough effect in the signal ratio in the repeat runs, not every such curve was filed as active; the % refers to the signal ratio; further: series mostly up to about 77 µM)
Summary of the method: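 Stable Smad binding element-beta-lactamase HEK 293T cells; 5 hr compound exposure at 37 C under 5% CO2; 2 hr room-temperature substrate step; fluorescence excited at 405 nm, collected at 460 nm and 530 nm.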

[5] = Caspase-3/7 induction in HepG2 cells by small molecules, qHTS assay (AID 1346978); further: nearly all actives have a fitted effect of over 15% in size
Summary of the method: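 Caspase-3/7 induction was measured by Caspase-Glo 3/7 luminescence (30 min, room temperature) after a 17 hr compound exposure of wild-type HepG2 cells seeded at 2,000 per well and pre-incubated 5 hr.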

[6] = Caspase-3/7 induction in CHO-K1 cells by small molecules, qHTS cell viability counter screen (AID 1346979); further: nearly all actives have a fitted effect of over 35% in size; further: potency means the concentration at half of the fitted maximal effect
Summary of the method: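 To flag cytotoxic compounds, treated CHO-K1 wild-type cells were given CellTiter-Fluor at 16hr and read fluorescently after 1hr at 37C; the caspase-3/7 luminescence was measured in these same wells.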

[7] = qHTS assay to identify small molecule antagonists of the progesterone receptor (PR) signaling pathway - cell viability counter screen (AID 1346798); further: nearly all actives have a fitted effect of over 50% in size; further: potency means the concentration at half of the fitted maximal effect; on activity change, negative = cytotoxicity: series mostly up to about 92 µM
Summary of the method: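 ATP content as viability readout: CellTiter-Glo luminescence, 30 min room temperature, in PR-UAS-bla HEK293T cells after 16 hr compound/R5020 treatment at 37C and 5% CO2.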

[8] = biological target: Thyrotropin-releasing hormone receptor (Homo sapiens) (UniProt P34981); assay: qHTS assay to identify small molecule agonists of the thyrotropin-releasing hormone receptor (TRHR) signaling pathway (AID 1346891; calls by dose curve; further: potency means the concentration at half of the fitted maximal effect; on activation: series mostly up to about 58 µM)
Chain of Thyrotropin-releasing hormone receptor (Homo sapiens) (P34981 whole entry, looked up): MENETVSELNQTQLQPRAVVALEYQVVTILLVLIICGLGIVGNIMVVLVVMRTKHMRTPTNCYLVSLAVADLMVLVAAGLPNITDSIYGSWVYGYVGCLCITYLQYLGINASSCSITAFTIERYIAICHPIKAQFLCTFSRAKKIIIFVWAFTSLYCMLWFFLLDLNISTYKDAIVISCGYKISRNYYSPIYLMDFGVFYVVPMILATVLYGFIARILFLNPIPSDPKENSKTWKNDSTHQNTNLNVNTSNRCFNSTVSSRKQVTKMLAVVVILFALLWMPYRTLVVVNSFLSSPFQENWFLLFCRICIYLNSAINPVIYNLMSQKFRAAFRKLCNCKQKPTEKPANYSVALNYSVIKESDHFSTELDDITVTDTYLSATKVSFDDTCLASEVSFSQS
Summary of the method: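 In 1536-format, 1500 TRHR-Hek293 cells per well grew 18 h, took up calcium dye for 2 h at 37 °C, received compound, and were read kinetically; 15-point titrations, triplicates.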

[9] = Human pregnane X receptor (PXR) small molecule agonists, qHTS cell viability counter screen (AID 1346977); further: nearly all actives have a fitted effect of over 50% in size; further: potency means the concentration at half of the fitted maximal effect
Summary of the method: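 Readout is CellTiter-Fluor fluorescence from PXR-Luc HepG2 cells. Plated cells rested 5hr, then were treated with compounds for 24hr at 37C and 5% CO2, with reagent present during the last hour.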

[10] = biological target: Thyrotropin-releasing hormone receptor (Homo sapiens) (UniProt P34981); assay: qHTS assay to identify small molecule antagonists of the thyrotropin-releasing hormone receptor (TRHR) signaling pathway (AID 1346877; active means well fitted inhibition curve with a large enough effect in the repeat runs, not every such curve was filed as active; further: series mostly up to about 51 µM)
Summary of the method: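 TRHR-expressing HEK293 cells were seeded, cultured 18 h at 37 °C, then loaded with calcium dye for 2 h. Compounds were pre-incubated 5 min at room temperature before 1 nM TRH (final) was added, and kinetic fluorescence was recorded for 3 min.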
On the % scale 0 is the no-effect control and ±100 the full control effect.

CCOc1nc2cccc(C(=O)O)c2n1Cc1ccc(-c2ccccc2-c2nn[nH]n2)cc1
inactive: Potency [1] | Potency [2] | Potency [3] | outcome [4] | outcome [5] | Potency [6]

CCCCC(CC)COCCCN (configuration not stated)
inactive: Potency [7] | Potency [2] | outcome [4] | Potency [8] | Potency [9] | outcome [5] | Potency [6]

C#CCOC(=O)[C@@H](C)Oc1ccc(Oc2ncc(Cl)cc2F)cc1
inactive: Potency [7] | Potency [2] | outcome [4] | outcome [10] | Potency [9] | outcome [5] | Potency [6]

CCC(=O)OC(C)(C)C1CC=C(C)CC1 (configuration not stated)
inactive: Potency [7] | Potency [2] | Potency [3] | outcome [4] | Potency [9] | outcome [5] | Potency [6]

CC(=O)[C@@]1(O)CC[C@H]2[C@@H]3C[C@H](C)C4=CC(=O)CC[C@]4(C)[C@H]3CC[C@@]21C
inactive: Potency [7] | Potency [2] | Potency [3] | outcome [4] | Potency [9] | outcome [5] | Potency [6]

CN(C)C/C=C(/c1ccc(Br)cc1)c1cccnc1
inactive: Potency [1] | Potency [2] | Potency [3] | outcome [4] | Potency [8] | outcome [5] | Potency [6]

N#Cc1cc2ccccc2c2ccccc12
inactive: Potency [1] | Potency [2] | Potency [3] | outcome [4] | outcome [10] | Potency [8] | Potency [9] | outcome [5] | Potency [6]

O=C(O)Cn1c(C(=O)Nc2nc(-c3ccccc3Cl)cs2)cc2ccccc21
inactive: Potency [7] | Potency [2] | Potency [3] | Potency [9] | outcome [5]
active: Potency [8] 3.79 µM

O=S(=O)(O)c1ccc(O)c2ncccc12
inactive: Potency [1] | Potency [2] | Potency [3] | outcome [4] | Potency [9] | outcome [5]

O=C(c1ccccc1)c1ccc2n1CCC2C(=O)O (configuration not stated)
inactive: Potency [7] | Potency [2] | Potency [3] | Potency [9] | outcome [5] | Potency [6]

COc1ccc([C@@H]2Sc3ccccc3N(CCN(C)C)C(=O)[C@@H]2OC(C)=O)cc1
inactive: Potency [2] | Potency [3] | outcome [4] | Potency [9] | outcome [5] | Potency [6]
active: Potency [7] 21.1 µM

C=C(C)C(=O)OCCOc1ccccc1
inactive: Potency [1] | Potency [2] | Potency [3] | outcome [4] | outcome [10] | Potency [8] | Potency [9] | outcome [5] | Potency [6]

COC(=O)CSc1cc(N=c2sc(=O)n3n2CCCC3)c(F)cc1Cl
inactive: Potency [7] | Potency [3] | Potency [9] | outcome [5] | Potency [6]

CCOC(=S)SSC(=S)OCC
inactive: Potency [7] | Potency [2] | Potency [3] | outcome [4] | Potency [9] | outcome [5] | Potency [6]

CN(C)CCCOc1nn(Cc2ccccc2)c2ccccc12
active: Potency [9] 26.6 µM
inactive: Potency [1] | Potency [2] | Potency [3] | outcome [4] | outcome [10] | Potency [8] | outcome [5] | Potency [6]

CC(=O)N(O)CCCCCNC(=O)CCC(=O)N(O)CCCCCNC(=O)CCC(=O)N(O)CCCCCN
inactive: Potency [1] | Potency [2] | Potency [3] | outcome [4] | outcome [10] | Potency [9] | outcome [5] | Potency [6]

O=C(C(=O)c1ccc(Br)cc1)c1ccc(Br)cc1
inactive: activity change, negative = cytotoxicity [1] 14.5% [at 19 µM] | viability change, negative = cytotoxic [2] 7.81% [at 15.8 µM] | activity change, negative = cytotoxicity [3] 0.5% [at 15.8 µM] | activation [4] 2.2% [at 15.8 µM] | activity, negative = inhibition [10] -2.27% [at 10.5 µM] | activation [8] 0.083% [at 11.8 µM] | activity change, negative = cytotoxicity [9] -1.5% [at 19 µM] | caspase activation [5] -0.0549% [at 19 µM] | activity change, negative = cytotoxicity [6] 1.57% [at 19 µM]

O=c1c2ccccc2nnn1CCl
inactive: Potency [7] | Potency [2] | Potency [3] | outcome [4] | Potency [8] | Potency [9] | outcome [5] | Potency [6]

CC(=O)c1c(C)c([N+](=O)[O-])c(C(C)(C)C)c([N+](=O)[O-])c1C
inactive: Potency [7] | Potency [2] | Potency [3] | outcome [4] | Potency [9] | outcome [5] | Potency [6]

Cc1occc1S
inactive: Potency [1] | Potency [2] | Potency [3] | outcome [4] | outcome [10] | Potency [8] | Potency [9] | outcome [5] | Potency [6]

Oc1ccc(C(O)CNCCCCCCNCC(O)c2ccc(O)c(O)c2)cc1O (configuration not stated)
inactive: Potency [1] | Potency [2] | Potency [3] | outcome [4] | outcome [10] | Potency [8] | Potency [9] | outcome [5]

Oc1ccc(Cc2ccccc2)cc1
inactive: Potency [2] | Potency [3] | outcome [4] | outcome [10]

CCCCc1cc2ccccc2c(OCCN(C)C)n1
inactive: Potency [1] | Potency [2] | outcome [4] | outcome [10] | outcome [5] | Potency [6]

CCCCOC(O)CC (configuration not stated)
inactive: Potency [2] | Potency [3] | outcome [4] | outcome [10] | Potency [8] | Potency [9] | outcome [5] | Potency [6]

CCCOc1ccc2nc(NC(=O)OC)[nH]c2c1
inactive: Potency [2] | Potency [3] | outcome [4] | Potency [9] | outcome [5]

O=C1Nc2cc(Cl)ccc2Oc2ccccc21
inactive: Potency [2] | Potency [3] | outcome [4] | Potency [8] | Potency [9] | outcome [5] | Potency [6]

c1ccc(OCc2ccc(CCCN3CCOCC3)cc2)cc1
inactive: Potency [2] | Potency [3] | outcome [4] | outcome [10] | Potency [8] | outcome [5]

CCCCCCCCCCCCC(=O)O
active: Potency [1] 19.4 µM
inactive: Potency [2] | outcome [4] | Potency [8] | Potency [9] | outcome [5]

NC(N)=N/N=C/c1c(Cl)cccc1Cl
active: Potency [6] 29.8 µM
inactive: Potency [2] | Potency [3] | outcome [4] | Potency [8] | outcome [5]

— PubChem BioAssay (Tox21)
